Assay [1] in a line: qHTS for differential inhibitors of proliferation of Plasmodium falciparum line 7G8 (AID 1815).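 Also: parasite growth measured after three days of incubation.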 Also: potency is read from the fitted curve at half-maximal effect. Background: qHTS replaces the single test concentration by a dilution series.
Assay [2] in a line: qHTS for differential inhibitors of proliferation of Plasmodium falciparum line GB4 (AID 1816).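 Also: parasite growth measured after 72 h incubation.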 Also: potency is read from the fitted curve at half-maximal effect. The conditions noted are these: Potency: Plasmodium falciparum GB4 proliferation inhibition.
Assay [3] is described as follows: qHTS for differential inhibitors of proliferation of Plasmodium falciparum line Dd2 (AID 1882). Also: nearly all actives have a fitted effect of over 65% in size. Also: potency is read from the fitted curve at half-maximal effect. The conditions noted are these: Potency: Plasmodium falciparum Dd2 proliferation inhibition. A digest of the protocol: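 RBC culture, 0.3% parasitemia / 2.5% Hct final; cpd added by pin tool in DMSO; 72 h, 37 C, 5% CO2; lysis buffer + SYBR Green I, o/n RT dark; FI 485/535; norm. to artemisinin 0.29 uM and DMSO.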

Assay [4] is described as follows: qHTS Assay for Modulators of Human Peripheral Myelin Protein 22 (PMP22) Expression/Activity (AID 1967; active = well fitted curve in the direction sought with a large enough effect in the signal ratio; the % refers to the signal ratio). A digest of the protocol:
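MSC80 mouse Schwann cells stably carrying Pmp22 promoter–green click beetle luciferase plus EF-alpha–red luciferase control were dosed for 24h at 37 °C. Dual-colour luminescence was filter-overlap corrected; %Activity came from green/red ratio versus untreated cells.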

In assay [5] the target is Glucocorticoid receptor (Homo sapiens) (UniProt P04150). The assay is described as follows: GR-GFP Redistribution (AID 450;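 active = compounds whose dose series gives a full or clear partial fitted curve of increased nuclear translocation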; also: potency is read from the fitted curve at half-maximal effect). As to conditions: U2OS GR-GFP nuclear translocation, laser cytometry, 2 h.
Assay [6] is described as follows: Cytotoxicity counterscreen for inhibitors of SARS-CoV-2 cell entry (AID 1645845; calls by dose curve; also: nearly all actives have a fitted effect of over 50% in size). As to conditions: outcome: dose series up to 57.1 µM unless noted. A digest of the protocol: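 Counterscreen run in the same HEK293-ACE2 line as the pseudotyped-particle entry assay, without particles. Viability after 48 h at 37 C was read as ATP luminescence, scaled between cell-containing and cell-free wells.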
For orientation: Counterscreens check selectivity or assay interference.

Here are results for 18 compounds from PubChem BioAssay (NCATS).

Structures are written as SMILES. Values joined by “and” are separate entries in the source; they are usually repeats but may differ in a detail not shown here. Equal entries are not always repeated. Results filed as inconclusive are left out. Active and inactive are the calls of the source. Unless noted, calls follow the shape of the dose curve; as a rule, active = well fitted curve in the direction sought with a large enough effect; inconclusive = small, poorly fitted or top-dose-only effect, or another doubt; inactive = no such curve, though single readings can be large; an effect the other way counts as inactive or inconclusive.

Glucocorticoid receptor (Homo sapiens), sequence (P04150 whole entry, looked up): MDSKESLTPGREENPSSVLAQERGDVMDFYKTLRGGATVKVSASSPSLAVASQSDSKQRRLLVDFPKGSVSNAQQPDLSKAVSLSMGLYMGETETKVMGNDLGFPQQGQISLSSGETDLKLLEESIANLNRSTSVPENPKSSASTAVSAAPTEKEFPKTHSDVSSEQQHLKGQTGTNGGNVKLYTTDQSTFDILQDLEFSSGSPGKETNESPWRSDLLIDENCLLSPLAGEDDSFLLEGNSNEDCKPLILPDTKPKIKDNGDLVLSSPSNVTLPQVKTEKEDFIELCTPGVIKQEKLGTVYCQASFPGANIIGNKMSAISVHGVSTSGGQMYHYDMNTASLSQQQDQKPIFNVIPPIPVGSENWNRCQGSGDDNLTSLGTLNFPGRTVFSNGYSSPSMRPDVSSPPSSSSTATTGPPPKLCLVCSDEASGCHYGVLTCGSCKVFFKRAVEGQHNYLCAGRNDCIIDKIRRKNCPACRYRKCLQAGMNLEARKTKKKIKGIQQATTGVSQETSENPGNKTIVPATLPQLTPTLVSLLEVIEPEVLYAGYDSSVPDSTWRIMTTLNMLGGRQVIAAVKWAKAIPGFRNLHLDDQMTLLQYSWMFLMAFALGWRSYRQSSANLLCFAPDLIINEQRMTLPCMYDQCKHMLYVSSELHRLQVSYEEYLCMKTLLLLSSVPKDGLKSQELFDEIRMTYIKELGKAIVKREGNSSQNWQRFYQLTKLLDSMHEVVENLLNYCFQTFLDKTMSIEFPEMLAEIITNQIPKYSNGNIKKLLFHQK

Turning to `CCCCN1C2CCC1CC(OC(c1ccc(F)cc1)c1ccc(F)cc1)C2` (stereo not drawn), the Potency was 2 µM (active) in assay [1], 1.58 µM (active) in assay [2] and 3.98 µM (active) in assay [3].
Regarding `CCCN1CCC[C@@H](c2cccc(C#N)c2)C1`, in assay [3], the Potency result was “inactive”. Further, in assay [4], the result was inactive.
In the case of `CC12CCC3C(CCC4=C(O)C(=O)CCC43C)C1CCC2=O` (stereo not drawn), the Potency result in assay [2] and in assay [3] was “inactive” throughout. Moreover, the outcome in assay [4] was inactive.
With `NC(Cn1ccc(=O)[nH]c1=O)C(=O)O` (stereo not drawn), the Potency result in assay [1], in assay [2] and in assay [3] was “inactive” throughout. In assay [4], the result was inactive.
As to `CC1Cc2cc3c(cc2C(c2ccc(N)cc2)=NN1)OCO3` (stereo not drawn), the Potency in assay [1] is 12.6 µM (active).
For the compound `COc1ccc2c3c1O[C@H]1C(=O)CC[C@@]4(O)C(C2)N(CC2CC2)CCC314` (stereo partly drawn), the call in assay [4] was inactive.
Regarding `CCCN1CCC[C@@H]2Cc3n[nH]cc3C[C@H]21`, the Potency entry in assay [2] and in assay [3] was “inactive” throughout. In addition, the call in assay [4] was inactive.
`COC(=O)C(N)CCCN=C(N)N[N+](=O)[O-]` (stereo not drawn): the Potency entry in assay [1], in assay [2] and in assay [3] was “inactive” each time. Besides, the outcome in assay [4] was inactive.
On to `C[C@H]1OC[C@@H](C[N+](C)(C)C)O1`, for which the Potency in assay [5] was > 46 µM (inactive) and > 20.6 µM (inactive). Besides, the Potency entry in assay [1], in assay [2] and in assay [3] was “inactive” each time. For the same compound, in assay [4], the compound was classed as inactive.
Regarding `CN1CCC23CCCC[C@H]2C1Cc1ccc(O)cc13` (stereo partly drawn), the figures for the Potency in assay [1] and in assay [3] were 6.31 µM (active) and 5.01 µM (active), respectively. For the same compound, the compound was called inactive in assay [4].
`C[C@H]1C2Cc3ccc(O)cc3[C@]1(C)CCN2CC1CC1`: the Potency in assay [2] is 11.2 µM (active); in assay [3], 7.94 µM (active). Moreover, the call in assay [4] was inactive.
Turning to `NNCc1cccc(O)c1`, the Potency in assay [5] was > 46 µM (inactive); in assay [1], 12.6 µM (active).
With `COc1ccc2c(c1O)-c1cccc3c1C(C2)N(C)CC3` (stereo not drawn), the Potency in assay [1] was 8.91 µM (active); in assay [2], 8.91 µM (active); in assay [3], 11.2 µM (active).
As to `CCCN1CCCC(c2cccc(O)c2)C1` (stereo not drawn), the values for the Potency in assay [1] and in assay [2] were 8.91 µM (active) and 12.6 µM (active), respectively. The compound was classed as inactive in assay [4].
With `COc1cc(C[C@@H](C)N)c(OC)cc1I`, the Potency in assay [2] was 12.6 µM (active); in assay [3], 7.08 µM (active).
Regarding `CCN(CC)C(=O)N[C@@H]1C[C@@H]2c3cccc4[nH]cc(c34)C[C@H]2N(C)C1`, the Potency in assay [1] was 5.62 µM (active); in assay [2] it was 6.31 µM (active).
`CC(C)(O)C1C2OC(=O)C1[C@]1(O)C[C@H]3O[C@]34C(=O)O[C@H]2[C@]14C` (stereo partly drawn) (tested in a mixture with another compound): the Potency entry in assay [1], in assay [2] and in assay [3] was “inactive” throughout.
Turning to `NC(=O)[C@H]1O[C@@H](O)[C@H](O)[C@@H](O)[C@@H]1O`, in assay [6], the Potency entry was “inactive”.
